Read-out in assay [1]: E-selectin (Homo sapiens) (UniProt P16581)
The assay can be described thus: BSK_SAg_Eselectin: BioMAP Diversity Plus: SAg Assay for Eselectin Biomarker Activity (AID 2283091). Particulars: primary human HUVEC with PBMC; actives raise or lower the signal. Put shortly: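 Co-culture: HUVEC + PBMC. Dose compound; 24 h. ELISA for E-selectin. Bidirectional fit vs DMSO.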

Read-out in assay [2]: Monokine induced gamma interferon (MIG), CXCL9 (gene 4283)
The assay can be described thus: BSK_SAg_MIG: BioMAP Diversity Plus: SAg Assay for Monokine induced gamma interferon (MIG) Biomarker Activity (AID 2283092). Particulars: primary human HUVEC with PBMC; actives raise or lower the signal. Put shortly: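 HUVEC plus human PBMC co-culture, chemicals dosed and MIG (CXCL9) quantified by ELISA at 24 h. Bidirectional curve fitting against DMSO as negative control and baseline, so both gain and loss of signal count as activity.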

Assay [3] is described as follows: BSK_SAg_PBMCCytotoxicity: PBMC Cytotoxicity Assessment in the BioMAP Diversity Plus: SAg Assay (AID 2283093).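 For AC50: PBMC superantigen activated with SEB plus TSST-1 one hour after compound addition.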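 Note: fitted both ways against DMSO so a hit may be loss or gain of signal.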 Particulars: primary human HUVEC with PBMC. The gist of the method:
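PBMC viability by Alamar Blue reduction, fluorescence read at 546/580 nm after 6 h dye exposure. Cells were dosed 1 h before SEB plus TSST-1 activation (20 ng/mL final each), then held 90 h; endothelial/PBMC human co-culture.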

Read-out in assay [4]: Interleukin-8 (IL8), CXCL8 (gene 3576)
Put plainly: BSK_SAg_IL8: BioMAP Diversity Plus: SAg Assay for Interleukin-8 (IL8) Biomarker Activity (AID 2283094). Particulars: primary human HUVEC with PBMC; actives raise or lower the signal. The gist of the method: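 HUVEC/PBMC co-culture, 24 h post-dose; IL-8 by ELISA. Gain or loss of signal fitted bidirectionally vs DMSO baseline.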

Assay [5] can be described thus: BSK_SAg_Proliferation: Cell Proliferation Assessment in the BioMAP Diversity Plus: SAg Assay (AID 2283095).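 Note: relative cell number as total protein by SRB absorbance in sub-confluent culture.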 Particulars: primary human HUVEC with PBMC. Put shortly:
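HUVEC/PBMC co-culture, 96-well. TCA-fixed (10%), 0.1% SRB stain, A560 at 96 h. Protein content used as viability readout; bidirectional fitting vs DMSO control.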

Assay [6] can be described thus: BSK_SAg_SRB: Viability Assessment in the BioMAP Diversity Plus: SAg Assay (AID 2283096).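 Note: cells read one day after compound addition; hits may be either gain or loss of signal compared with DMSO.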 Particulars: primary human HUVEC with PBMC. The gist of the method:
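Compounds were added to a human vascular co-culture of umbilical vein endothelium and PBMC. After 24 h, parallel cultures were fixed with 10% TCA, stained with 0.1% sulforhodamine B and read at 560 nm. Gain or loss of signal was fitted relative to DMSO.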

In assay [7] the target is human CYP19A1, CYP19A1 (gene 1588) (UniProt P11511). Put plainly: NVS_ADME_hCYP19A1: NovaScreen (NVS) CYP450-related Enzyme Activity (ADME) Assay for human CYP19A1 (AID 2283098; active = hit-call score of the fitted dose curve at least 0.9, where 1 is the maximum). Put shortly: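 Fluorescence intensity read-out; activity taken as signal loss relative to acetonitrile vehicle. Extracted enzyme, specific substrate, no cells, 0.5 h exposure. Duplicate single-point screen at 10 uM, then concentration–response follow-up for actives.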

Assay [8] concerns the target human CYP1A1, CYP1A1 (gene 1543) (UniProt P04798). Put plainly: NVS_ADME_hCYP1A1: NovaScreen (NVS) CYP450-related Enzyme Activity (ADME) Assay for human CYP1A1 (AID 2283100; active = hit-call score of the fitted dose curve at least 0.9, where 1 is the maximum). Here is the method:
NVS_ADME_hCYP1A1 is a biochemical, single-readout assay that uses extracted gene-proteins in a cell-free assay. Measurements were taken 1 hour after chemical dosing in a 96-well plate.NVS_ADME_hCYP1A1 is one of one assay component(s) measured or calculated from the NVS_ADME_hCYP1A1 assay. It is designed to make measurements of enzyme activity, a form of enzyme reporter, as detected with fluorescence intensity signals by Fluorescence technology.Data from the assay component NVS_ADME_hCYP1A1 was analyzed into 1 assay endpoint. This assay endpoint, NVS_ADME_hCYP1A1, was analyzed in the positive analysis fitting direction relative to Acetonitrile as the negative control and baseline of activity. Using a type of enzyme reporter, loss-of-signal activity can be used to understand changes in the enzymatic activity as they relate to the gene CYP1A1. Furthermore, this assay endpoint can be referred to as a primary readout, because this assay has produced multiple assay endpoints where this one serves a enzymatic activity function. To generalize the intended target to other relatable targets, this assay endpoint is annotated to the cyp intended target family, where the subfamily is xenobiotic metabolism. […]

In assay [9] the target is human CYP2B6, CYP2B6 (gene 1555) (UniProt P20813). The assay can be described thus: NVS_ADME_hCYP2B6: NovaScreen (NVS) CYP450-related Enzyme Activity (ADME) Assay for human CYP2B6 (AID 2283101; active = hit-call score of the fitted dose curve at least 0.9, where 1 is the maximum). Put shortly:
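Recombinant human CYP2B6 with fluorogenic substrate, read by fluorescence intensity 1 h after dosing. Primary screen in duplicate at 10 uM, actives followed in concentration series; signal loss relative to acetonitrile control.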

The target in assay [10] is human CYP2A6, CYP2A6 (gene 1548) (UniProt P11509). The assay can be described thus: NVS_ADME_hCYP2A6: NovaScreen (NVS) CYP450-related Enzyme Activity (ADME) Assay for human CYP2A6 (AID 2283099; active = hit-call score of the fitted dose curve at least 0.9, where 1 is the maximum). Put shortly:
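Fluorescent substrate turnover by recombinant CYP2A6 (insect cell source), 0.5 h read. Screen: 10 uM, duplicate; threshold hits (e.g. 30% inhibition) → singleton concentration-response, top 20 uM. Positive and negative controls on every plate.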

Molecules are shown by their SMILES. Results filed as inconclusive are left out. The source made the active and inactive calls. Rule for the calls, unless noted: active = hit-call score of the fitted dose curve at least 0.9, where 1 is the maximum; inactive = score below 0.9.

E-selectin (Homo sapiens), sequence (P16581 whole entry, looked up): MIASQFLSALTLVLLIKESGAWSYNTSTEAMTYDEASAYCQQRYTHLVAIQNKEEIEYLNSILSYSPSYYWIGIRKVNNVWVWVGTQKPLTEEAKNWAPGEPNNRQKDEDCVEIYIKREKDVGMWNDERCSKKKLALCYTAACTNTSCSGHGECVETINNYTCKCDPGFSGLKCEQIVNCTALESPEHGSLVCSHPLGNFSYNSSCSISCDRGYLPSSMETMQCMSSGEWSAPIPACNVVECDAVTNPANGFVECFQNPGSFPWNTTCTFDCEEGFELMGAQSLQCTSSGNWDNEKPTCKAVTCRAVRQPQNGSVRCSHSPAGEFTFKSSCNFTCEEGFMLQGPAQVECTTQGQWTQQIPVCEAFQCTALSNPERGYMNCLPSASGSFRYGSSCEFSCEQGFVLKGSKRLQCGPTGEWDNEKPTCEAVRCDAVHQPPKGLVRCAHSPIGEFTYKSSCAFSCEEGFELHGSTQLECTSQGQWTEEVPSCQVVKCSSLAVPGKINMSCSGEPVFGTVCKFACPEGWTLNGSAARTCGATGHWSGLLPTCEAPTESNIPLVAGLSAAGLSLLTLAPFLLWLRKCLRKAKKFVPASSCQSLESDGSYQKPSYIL
human CYP2B6, CYP2B6 (gene 1555), sequence (P20813 whole entry, looked up): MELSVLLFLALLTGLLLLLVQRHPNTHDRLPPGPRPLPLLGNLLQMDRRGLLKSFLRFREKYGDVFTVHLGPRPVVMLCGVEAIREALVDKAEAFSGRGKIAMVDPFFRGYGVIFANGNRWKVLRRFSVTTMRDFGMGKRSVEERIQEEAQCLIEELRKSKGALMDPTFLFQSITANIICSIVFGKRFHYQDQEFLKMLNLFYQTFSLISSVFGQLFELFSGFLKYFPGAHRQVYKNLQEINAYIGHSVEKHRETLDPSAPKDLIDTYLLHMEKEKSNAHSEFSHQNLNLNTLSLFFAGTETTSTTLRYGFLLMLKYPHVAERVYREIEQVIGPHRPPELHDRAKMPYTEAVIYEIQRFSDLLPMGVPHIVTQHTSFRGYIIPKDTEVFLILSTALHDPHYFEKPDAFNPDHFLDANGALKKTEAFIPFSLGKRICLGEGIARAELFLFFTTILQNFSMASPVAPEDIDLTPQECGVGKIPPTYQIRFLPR
human CYP19A1, CYP19A1 (gene 1588), sequence (P11511 whole entry, looked up): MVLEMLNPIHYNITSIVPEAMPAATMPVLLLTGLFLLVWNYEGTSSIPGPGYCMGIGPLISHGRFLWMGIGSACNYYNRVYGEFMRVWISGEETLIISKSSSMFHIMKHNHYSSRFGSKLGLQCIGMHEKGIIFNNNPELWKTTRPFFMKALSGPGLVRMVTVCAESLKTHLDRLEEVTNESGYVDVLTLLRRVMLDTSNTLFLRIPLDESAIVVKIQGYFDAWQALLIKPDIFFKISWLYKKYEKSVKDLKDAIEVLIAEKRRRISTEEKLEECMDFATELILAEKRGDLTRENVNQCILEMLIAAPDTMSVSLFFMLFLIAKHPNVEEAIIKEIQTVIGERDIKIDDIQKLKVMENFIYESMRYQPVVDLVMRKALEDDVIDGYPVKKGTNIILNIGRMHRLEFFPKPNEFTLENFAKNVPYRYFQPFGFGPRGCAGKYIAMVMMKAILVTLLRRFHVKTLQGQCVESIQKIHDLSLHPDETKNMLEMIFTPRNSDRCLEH
human CYP1A1, CYP1A1 (gene 1543), sequence (P04798 whole entry, looked up): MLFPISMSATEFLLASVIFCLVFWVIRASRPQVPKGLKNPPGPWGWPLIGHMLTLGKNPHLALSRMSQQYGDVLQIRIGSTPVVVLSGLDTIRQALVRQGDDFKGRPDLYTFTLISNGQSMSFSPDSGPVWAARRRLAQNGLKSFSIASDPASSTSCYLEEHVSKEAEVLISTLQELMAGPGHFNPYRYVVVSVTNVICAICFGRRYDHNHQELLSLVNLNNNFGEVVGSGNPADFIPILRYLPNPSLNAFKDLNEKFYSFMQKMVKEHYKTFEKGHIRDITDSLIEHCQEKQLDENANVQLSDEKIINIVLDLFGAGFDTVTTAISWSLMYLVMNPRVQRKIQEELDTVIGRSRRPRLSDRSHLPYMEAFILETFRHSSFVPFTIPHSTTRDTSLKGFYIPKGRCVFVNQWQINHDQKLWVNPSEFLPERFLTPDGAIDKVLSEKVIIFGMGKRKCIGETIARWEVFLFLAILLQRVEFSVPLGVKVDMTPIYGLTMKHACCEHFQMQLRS
human CYP2A6, CYP2A6 (gene 1548), sequence (P11509 whole entry, looked up): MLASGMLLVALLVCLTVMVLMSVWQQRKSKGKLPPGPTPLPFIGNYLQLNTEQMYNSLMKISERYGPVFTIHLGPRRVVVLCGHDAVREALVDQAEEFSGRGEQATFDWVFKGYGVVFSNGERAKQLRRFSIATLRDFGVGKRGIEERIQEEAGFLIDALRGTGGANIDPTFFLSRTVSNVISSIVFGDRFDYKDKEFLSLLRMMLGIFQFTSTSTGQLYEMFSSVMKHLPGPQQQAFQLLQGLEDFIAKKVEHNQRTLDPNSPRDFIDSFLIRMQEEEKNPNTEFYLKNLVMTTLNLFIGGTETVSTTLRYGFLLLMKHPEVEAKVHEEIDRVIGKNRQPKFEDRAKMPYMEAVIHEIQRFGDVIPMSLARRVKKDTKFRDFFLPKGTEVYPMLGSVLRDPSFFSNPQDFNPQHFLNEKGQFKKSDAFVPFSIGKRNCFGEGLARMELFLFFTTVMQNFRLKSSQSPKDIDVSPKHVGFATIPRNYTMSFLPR

For `CCCCCCOC(=O)CC(CC(=O)OCCCCCC)(OC(=O)CCC)C(=O)OCCCCCC`, the result in assay [1], in assay [2], in assay [4] and in assay [6] was inactive. Also, the AC50 in assay [3] was 4.11 µM (active); in assay [5], 9.76 µM (active).

Take `O=C(O)[C@H](O)[C@@H](O)C(=O)O`: the outcome in assay [1], in assay [2], in assay [3], in assay [4], in assay [5] and in assay [6] was inactive.

With `C[C@@H](Oc1ccc(CNC(=O)c2cccnc2Oc2ccc3c(c2)OCO3)c(F)c1)C(=O)O`, the outcome in assay [1], in assay [2], in assay [3], in assay [4], in [5] and in assay [6] was inactive.

As to `O=S(=O)(O)CCC(F)(F)C(F)(F)C(F)(F)C(F)(F)C(F)(F)C(F)(F)F`, the result in [1], in assay [2], in [3], in [4], in assay [5] and in assay [6] was inactive.

For `CCCCCCCCCCCCCCO`, the AC50 in assay [1] is 36.3 µM (active); in assay [2] it was 39.4 µM (active); in assay [3], 30.3 µM (active); in assay [4], 31.8 µM (active); in assay [5], 27.7 µM (active); in [6] it was 32.4 µM (active).

Turning to `NNC(=O)c1ccncc1`, the result in assay [1], in assay [2], in [4], in assay [5] and in assay [6] was inactive. Besides, in [3], the AC50 is 5.14 µM (active).

On to `c1ccc2ncccc2c1`, for which the outcome in assay [1], in [2], in [3], in [4], in [5] and in assay [6] was inactive.

For `CCCCCCCC/C=C\CCCCCCCC(=O)OC[C@@H](O)[C@H]1OC[C@H](O)[C@H]1O`, the outcome in assay [1], in assay [2], in assay [3], in assay [4], in [5] and in assay [6] was inactive.

For `O=C(O)c1cccc(C[C@@H]2COc3ccc(OCc4nc5cc(F)ccc5s4)cc3[C@@H]2O)c1`, the result in assay [1], in assay [2], in [3], in assay [4], in assay [5] and in assay [6] was inactive.

For the compound `Cc1nc(-c2ccccn2)ncc1C(=O)Nn1cc(C)c2cc(F)ccc21`, the result in assay [1], in assay [2], in assay [3], in assay [4] and in assay [6] was inactive. Also, the AC50 in assay [5] is 20 µM (active).

`OC[C@H]1O[C@@](CO)(O[C@H]2O[C@H](CO)[C@@H](O)[C@H](O)[C@H]2O)[C@@H](O)[C@@H]1O`: the outcome in assay [1], in assay [2], in assay [3], in assay [4], in assay [5] and in assay [6] was inactive.

Consider `OC(O)(C(F)C(O)(O)C(F)(F)F)C(F)(F)F`, for which the outcome in assay [1], in assay [2], in assay [3], in [4] and in [6] was inactive. Further, the AC50 in assay [5] was 30 µM (active).

Consider `Cc1ccc(S(=O)(=O)NC(=O)NN2CCCCCC2)cc1`, for which the outcome in assay [1], in assay [2], in assay [3], in [4], in assay [5] and in assay [6] was inactive.

For `CCCCN1C(=O)[C@@H]([C@H](O)C2CCCCC2)NC(=O)C12CCN(Cc1ccc(Oc3ccc(C(=O)O)cc3)cc1)CC2`, the result in [1], in [2], in [3], in assay [4], in assay [5] and in assay [6] was inactive.

Take `CCCC(CCC)C(=O)O`: the result in assay [1], in assay [2], in assay [3], in assay [4], in assay [5] and in [6] was inactive. Also, the call in [7] was inactive.

With `C=CCc1cc(S(=O)(=O)c2ccc(O)c(CC=C)c2)ccc1O`, the AC50 is 13.8 µM (active) in assay [1]; 34.8 µM (active) in assay [2]; 36.8 µM (active) in assay [3]; 11.4 µM (active) in assay [4]; 17.1 µM (active) in assay [5]; 19.2 µM (active) in assay [6]. For the same compound, the AC50 in assay [8] is 2.32 µM (active); in assay [9] it was 2.77 µM (active).

On to `OCCC(F)(F)C(F)(F)C(F)(F)C(F)(F)F`, for which the outcome in assay [1], in assay [2], in [3], in assay [4], in assay [5] and in assay [6] was inactive.

With `OCc1c[nH]c2ccccc12`, the outcome in assay [1], in assay [2], in assay [3] and in assay [6] was inactive. Moreover, the figures for the AC50 in [4] and in assay [5] were 0.0481 µM (active) and 31.1 µM (active), respectively.

Regarding `CCN(CC)C(=S)SSC(=S)N(CC)CC`, the AC50 in assay [1] is 32.6 µM (active); in assay [2], 36.3 µM (active); in assay [3] it was 20 µM (active); in [4] it was 32.5 µM (active); in [5], 6.07 µM (active); in assay [6], 30.8 µM (active). In assay [9], the AC50 was 0.405 µM (active). Also, the compound was called inactive in assay [7].

In the case of `c1ccc(C(O[C@@H]2CCCN(CCc3ccc4c(c3)OCO4)C2)c2ccccc2)cc1`, the AC50 in [1] was 27.6 µM (active); in assay [2], 30.9 µM (active); in assay [3], 28.4 µM (active); in assay [4], 14.1 µM (active); in assay [5], 16.3 µM (active); in [6], 24.3 µM (active). Further, the AC50 in [8] is 4.89 µM (active); in assay [9] it was 4.4 µM (active). Besides, in assay [10], the call was inactive.

The term AC50 denotes the midpoint of the concentration-response curve, whichever way the signal moves.

For the origin of these results see PubChem BioAssay (EPA / NIEHS).
